Assay results taken from PubChem BioAssay (EPA / NIEHS).
Records with an inconclusive call do not appear. Activity calls are given as the source filed them. How the source made its calls: active means hit-call score of the fitted dose curve at least 0.9, where 1 is the maximum; inconclusive means response in the unintended direction; inactive means score below 0.9.

What was measured:
[1] = VALA_TUBIPS_Agonist_TubuleLength: VALA Sciences human iPS-derived Endothelial Tubule Formation (TUBIPS) Agonism Assay (AID 2284311)
Procedure, shortened: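 Agonist-mode readout is the gain in imaged tubule length versus DMSO baseline. It was measured by fluorescence high-content imaging 72 h after dosing human iPSC-derived endothelial cells.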

[2] = VALA_TUBIPS_Antagonist_TubuleLength: VALA Sciences human iPS-derived Endothelial Tubule Formation (TUBIPS) Antagonist Assay (AID 2284313)
Procedure, shortened: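 Tubule length was quantified by high-content imaging of CD31- and nuclear-stained cells, with 0.1% DMSO as neutral and 100 uM suramin as inhibition control. Compounds were applied for 3 days, in 10 ng/ml VEGF, to cultures pre-grown 3 days.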

[3] = VALA_MIGHUV2_Bcatenin: VALA Sciences human Umbilical Vein Endothelial Cell Migration (MIGHUV) Assay, Nuclear Translocation of beta-Catenin after Recovery (AID 2284315)
Procedure, shortened: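 Nuclear beta-catenin imaged by immunofluorescence with Hoechst counterstain in fixed HUVEC, 24 h after scratch wounding and chemical addition. Six-point concentration-response in triplicate; activity scored as signal increase over 0.1% DMSO vehicle.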

[4] = VALA_MIGHUV2_WoundArea: VALA Sciences human Umbilical Vein Endothelial Cell Migration (MIGHUV) Assay, Area of Scratch Wound after Recovery (AID 2284316)
Procedure, shortened: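 Wound-area endpoint read by fluorescence imaging of Hoechst-stained nuclei after a 24 h recovery period following scratch of HUVEC monolayers (9000 cells/well). Chemicals dosed within 30 min post-scratch, triplicate 6-point series, 0.1% DMSO vehicle; Cytochalasin D positive control.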

Measured: outcome

Nc1ncn[nH]1
inactive: all assays above
